Results taken from PubChem BioAssay AID1508602 (The Scripps Research Institute Molecular Screening Center, 2020).
The whole screen tested about 650,000 compounds, of which about 6,800 (1%) were called active. The list comes from a sample in which actives are over-represented; it also holds similar structures and randomly drawn compounds. Values without a mark were called inactive. Rule as the data show it: active = activation above about 4.9%; inactive = the rest.

target: G-protein coupled receptor 151 (Homo sapiens) (UniProt Q8TDV0); assay: activators of human GPR151, primary screen, cell-based, PathHunter beta-arrestin, luminescence (AID 1508602); details: PathHunter beta-arrestin GPR151 cells, at 11.2 µM, active compounds read high;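 also: 0% = median of compound wells and 100% = cells with positive control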
Sequence (Q8TDV0 whole entry, looked up): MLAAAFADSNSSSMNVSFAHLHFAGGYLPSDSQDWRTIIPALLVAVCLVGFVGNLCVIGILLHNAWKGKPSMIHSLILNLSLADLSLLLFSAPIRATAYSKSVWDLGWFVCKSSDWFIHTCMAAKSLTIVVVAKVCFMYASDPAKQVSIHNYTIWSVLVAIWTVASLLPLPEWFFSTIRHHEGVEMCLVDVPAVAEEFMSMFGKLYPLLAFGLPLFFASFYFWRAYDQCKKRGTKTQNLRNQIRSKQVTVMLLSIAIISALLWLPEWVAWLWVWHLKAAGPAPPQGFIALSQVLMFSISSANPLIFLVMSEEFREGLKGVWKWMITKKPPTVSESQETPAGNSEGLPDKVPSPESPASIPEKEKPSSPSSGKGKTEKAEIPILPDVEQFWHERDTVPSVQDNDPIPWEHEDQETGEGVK

Structure (SMILES)	activation
COc1ccc(CCNc2nc(-c3ccccc3)nc3c2ncn3C2CCCCC2)cc1	0.405%
COc1cc(/C=N/n2nnnc2N)ccc1OCCC(C)C	1.35%
O=C(Nc1ccc2c(c1)OCO2)C(c1ccccc1)N(Cc1ccccc1)Cc1ccccc1 (stereo not given)	-0.714%
CCOc1cc(C2C3=C(CCCC3=O)NC3=C2C(=O)CCC3)cc(Br)c1OCC	5.4% (active)
C(=N\c1nnc2nc[nH]n12)/c1ccco1	-0.745%
Cc1ccc2[nH]c3c(=O)n(CC(=O)NCCC4=CCCCC4)cnc3c2c1	0.423%
COc1ccc(/C(O)=C2/C(=O)C(=O)N(CCCC(=O)O)C2c2ccc(O)cc2)cc1 (stereo not given)	0.777%
CC(C)C(=O)NC(C)c1nnc2n1CCN(Cc1ccc3cccnc3c1)CC2 (stereo not given)	5.04% (active)
COc1cccc(C=O)c1OC(=O)c1ccc(Cl)c([N+](=O)[O-])c1	1.65%
O=C(NC(c1ccccc1)C(C(=O)c1ccccc1)C(=O)c1ccccc1)OCCc1ccccc1 (stereo not given)	-0.699%
Cc1ccc2c(c1)N(C(=O)Cn1cc(-c3ccccc3)c(N(C)C)n1)CCO2	-0.0851%
COc1ccccc1NC(=O)c1sc2ncn(Cc3cccc(Br)c3)c(=O)c2c1C	-1.06%
CNC(=O)CSc1nc2c(c(=O)n(C)c(=O)n2C)n1Cc1ccc(F)cc1	0.114%
Cc1ccc(C2=NN(C(=O)CCC(=O)O)C(c3ccc(C)cc3)C2)cc1 (stereo not given)	-1.19%
CC1=C(C(=O)OCCOc2ccccc2)C(c2ccccc2F)NC(=O)N1 (stereo not given)	-1.1%
O=C(O)c1ccc(Br)c(N2C(=O)c3cc(Cl)c(Cl)cc3C2=O)c1	0.176%
COc1cccc(CCNC(=O)CCc2nnc(COc3ccccc3)o2)c1	-0.583%
CCCNc1ncnc2c1nc(Nc1cccc(N(C)C)c1)n2C(C)C	-1%
COc1ccc(C2=NN(C(=O)c3ccccc3Cl)C(c3cccc(OC)c3OC)C2)cc1OC (stereo not given)	-0.321%
CCOC(=O)c1oc2ccc(Br)cc2c1C	1.27%
Cn1ncc2c(NNC(=O)c3ccc(C(C)(C)C)cc3)ncnc21	1.02%
Cn1c(CNc2ccc(F)cc2)c(C#N)c2ccccc21	0.294%
Cc1ccccc1NC(=O)Nn1cnnc1	-0.0585%
COC(=O)c1ccccc1NC(=O)c1ccc(CN(c2ccc(C)c(C)c2)S(C)(=O)=O)cc1	-0.0331%

Structure (SMILES)	activation
COCCNc1nc2nonc2nc1N1CCC(N2C[C@@H](C)O[C@@H](C)C2)CC1	-0.822%
CCOC(=O)C(C(=O)c1ccccc1)C1(O)C(=O)c2ccccc2C1=O (stereo not given)	6.04% (active)
O=C1NC2(CCN(CC(=O)N3CCCCC3)CC2)Nc2ccccc21	-0.0006%
O=C(O)c1ccc(-c2nc(-c3cccs3)c(-c3cccs3)[nH]2)cc1	1.43%
O/N=C(\C(=N\O)c1ccccc1)c1ccccc1	-0.0395%
O=C(NCCc1ccsc1)c1ccccc1Cl	-3.26%
COCCNC(=O)CCCNC(=O)Cn1cnc2sc(C)c(C)c2c1=O	1.23%
CN1C(=O)c2ccc(N3C(=O)c4cccc([N+](=O)[O-])c4C3=O)cc2C1=O	5.16% (active)
Cc1cc(NC(=O)CSc2nc(=O)cc(N)n2-c2ccc(F)cc2)no1	-0.189%
COc1cc(Nc2ccnc(Nc3ccncc3)n2)cc(OC)c1OC	1.57%
COC(=O)c1ccc(-c2cnc3ccc(NCCCO)nn23)cc1	0.0841%
O=C(c1cn[nH]c1-c1ccc([N+](=O)[O-])cc1)N1CCOCC1	-0.121%
OCCC1CN(Cc2cccc(F)c2)CCN1C1CCCC1 (stereo not given)	1%
CCN(CC)c1nc(Nc2cc(OC)c(OC)c(OC)c2)nc(N2CCOCC2)n1	5.49% (active)
O=C1NC2(CCN(CC3CCC=CO3)CC2)Oc2ccccc21 (stereo not given)	-0.166%
COc1cc(NC(=O)C2CC(c3ccccc3O)=NO2)c(OC)cc1Cl (stereo not given)	5.74% (active)
COc1cccc(NC(=O)c2sc3ncn(CC(=O)Nc4ccccc4OC)c(=O)c3c2C)c1	0.463%
COc1cc(C2C3=C(CCCC3=O)NC3=C2C(=O)CCC3)cc(Cl)c1O	1.16%
COCCNc1nc2nonc2nc1N(C)Cc1ccncc1C	8.73% (active)
CCN(CC)CCN1C(=O)C(=O)/C(=C(\O)c2ccc(Cl)cc2)C1c1ccc([N+](=O)[O-])cc1 (stereo not given)	-0.703%
CCCCCn1c(=S)[nH]c2cc(C(=O)NCc3ccc4c(c3)OCO4)ccc2c1=O	-1.93%
O=C(N/N=C/c1ccc([N+](=O)[O-])cc1)c1cccc(I)c1	-0.236%
COc1ccc(NCN2C(=O)c3cc(Cl)c(Cl)cc3C2=O)cc1	-1.71%
CC(=O)N1CCN(Cc2ccc3c(c2)CN(Cc2c[nH]c4ccccc24)CCO3)CC1	2.78%

Structure (SMILES)	activation
CCC(C(=O)N1CCN(C)CC1)n1c(C)c2cnn(-c3ccccc3)c(=O)c2c1C (stereo not given)	-1.42%
O=C(CC1C(=O)NCCN1CCc1ccccc1)NCCCn1ncc2ccccc21 (stereo not given)	0.711%
c1ccc(NCc2cccc3ccccc23)nc1	5.45% (active)
Nc1c([N+](=O)[O-])cc(Br)c2nsnc12	0.283%
CCN(CC)c1nc(NCc2ccccc2)nc(NCc2ccc3c(c2)OCO3)n1	0.801%
CCn1c(SCC(=O)O)nc2sc3c(c2c1=O)CC(C)(C)OC3	-0.501%
CCCn1ncc(CN2CCCC(N3CCC(CO)CC3)C2)c1C (stereo not given)	6.31% (active)
COc1ccc(-c2nnc(SCC(=O)Nc3ccc(Br)cc3)nc2-c2ccc(OC)cc2)cc1	1.77%
O=[N+]([O-])c1ccccc1S(=O)(=O)NCCSCc1ccc(Cl)cc1	-0.348%
CCCN1C(=O)C(NS(=O)(=O)c2ccc(N)cc2)(C(F)(F)F)C(C(=O)OC)=C1C (stereo not given)	6.6% (active)
COc1ccc(C(=O)c2snc(Nc3ccccc3)c2N)cc1	0.834%
COC(=O)CN1C=C(C(=O)OC)C(c2ccc(OC)c(O)c2)C(C(=O)OC)=C1	6.57% (active)
CC(C)CC(=O)N1CCc2ccccc2C1	-1.1%
O=C(Nc1ccc(F)c(Cl)c1)/C(=C/c1cccc([N+](=O)[O-])c1)NC(=O)c1cccs1	0.762%
Cc1[nH]n(-c2nc3c(c(=O)[nH]2)CCCC3)c(=O)c1CCO	-1.77%
CCCCc1ccc2c(N)c(C(=O)Nc3ccc(C(=O)O)cc3)sc2n1	-1.27%
CC(O)Cn1c(N(C)C)nc2c1c(=O)[nH]c(=O)n2C (stereo not given)	-0.989%
Cc1ccc(C)c(CN2CCC(n3nccc3NC(=O)C(C)(C)C)CC2)c1	5.02% (active)
COc1ccc(C2/C(=C(\O)c3ccc(F)cc3)C(=O)C(=O)N2CCCN2CCOCC2)cc1 (stereo not given)	1.83%
Cc1cccnc1CN1CCN(C(=O)Cn2nnnc2CN(C)C(C)C)CC1	-1.06%
COc1ccc(/C=C\C(=O)NCCc2cc3ccc(C)c(C)c3[nH]c2=O)cc1OC	-0.187%
O=C(c1cccc(NS(=O)(=O)c2ccc(Cl)cc2)c1)N1CCCC1	-1.72%
O=C(Cn1c(NCCO)nc2ccccc21)c1ccc(Cl)cc1Cl	7.58% (active)
CCCN(CCC)C(=O)c1cc2cccc(OC)c2oc1=O	2.62%

Structure (SMILES)	activation
C=CCc1ccccc1OCCN1CCNCC1	5.95% (active)
Cc1cc(C)cc(N(C(C)C(=O)Nc2ccc(Cl)cc2)S(C)(=O)=O)c1 (stereo not given)	-1.25%
COc1ccc2nc(/C(C#N)=C\c3cc4c(cc3OC)OCO4)[nH]c2c1	5.68% (active)
Cc1ccc[n+](-c2ncnc(N)c2[N+](=O)[O-])c1	6.28% (active)
FC(F)(F)c1ccc(Nc2nc(NC3CC3)c3ncn(C4CCCCC4)c3n2)cc1	0.642%
CCOC(=O)c1c(NC(=O)c2cc(S(N)(=O)=O)c(Cl)cc2Cl)sc2c1CCC(C)C2 (stereo not given)	0.0074%
O=C(Nc1ccc2oc(-c3ccc(F)cc3)nc2c1)c1ccc([N+](=O)[O-])cc1	0.435%
CCNc1nc(NCC)nc(C(=O)O)n1	-0.247%
CC(=O)c1ccc(C(=O)NCC2Cc3cc(Cl)cc(-c4ccncc4)c3O2)s1 (stereo not given)	1.35%
CC(C)NC(=O)C12CCC(C)(C(=O)O1)C2(C)C (stereo not given)	0.406%
O=C(COc1ccc(CO)cc1)Nc1ccc(Cl)c(Cl)c1	8.11% (active)
Cc1ccc(-c2csc(Nc3ccccc3)n2)c(C)c1	0.521%
N#CCCn1c2ccc(Cl)cc2c2cc(Cl)ccc21	2.4%
CCOc1ccc(NC(=O)/C(C#N)=C\c2ccc(OC)cc2)cc1	-0.986%
CCN1CCN(c2cc(Nc3cc(OC)c(OC)c(OC)c3)c3c4c(onc24)-c2ccccc2C3=O)CC1	-0.784%
CC(C)N(C(=O)CN(C)S(=O)(=O)c1cc(Cl)ccc1Cl)C(C)C	-0.725%
Cc1ccc(C)c(NC(=O)CN2CCOCC2)c1	-1.34%
Cc1cc(Nc2ccc(F)cc2)n2cnnc2n1	9.65% (active)
Cc1cncc2cccc(N3CCN(C(=O)C(N)c4ccc(Br)cc4)CC3)c12 (stereo not given)	1.97%
CC(C)Nc1cc(N2CCC3(CC2)OCCO3)c2noc3c2c1C(=O)c1ccccc1-3	3.8%
Cc1cccc(OCCN2CCNCC2)c1C	0.825%
COc1cc([N+](=O)[O-])ccc1NC(=S)NCc1cc(C)n(C)n1	6.53% (active)
CC(C)c1nc2sc3c(NCCCO)ncnc3c2c2c1COC(C)(C)C2	1.25%
